Laboratory results as given in PubChem BioAssay AID1159580 (chemical genetic matrix, 2015).
Values joined by “and” are separate entries in the source; they are usually repeats but may differ in a detail not shown here. Identical values can stand only once. The whole screen tested about 5,500 compounds, of which about 2,000 (36%) were called active. About 18% were inconclusive and are not listed. Rule as the data show it: active = normalized growth mostly below about 0.91 (no sharp cut-off); inconclusive = no clear call, values can overlap the other calls; inactive = mostly above about 0.92. The list shows a part of the results.

Assay: chemical genetic growth profiling, strain panel (AID 1159580);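 also: tested at 20 µM; growth read once vehicle control cultures reached saturation at 30 °C; 1 = growth at the plate median or of vehicle wells; lower values mean less growth of the strain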
Settings: S. cerevisiae deletion strains, growth OD

Measured: normalized growth

CS(=O)(=O)c1ccc([C@@H](O)[C@@H](CO)NC(=O)C(Cl)Cl)cc1
inactive: locus YAL013W, strain DEP1, active compounds read low 0.978 | locus YAL021C, strain ccr4, active compounds read low 1.05 | locus YAL026C, strain drs2, active compounds read low 1.04 | locus YAL030W, strain snc1, active compounds read low 1.01 | locus YBL061C, strain skt5, active compounds read low 1.02 | locus YBR009C, strain hhf1, active compounds read low 1.01 | locus YBR021W, strain FUR4, active compounds read low 1.1 | locus YBR023C, strain chs3, active compounds read low 1.04 | locus YBR171W, strain sec66, active compounds read low 1.04 | locus YBR229C, strain ROT2, active compounds read low 0.964 | locus YBR231C, strain swc5, active compounds read low 1.02 | locus YBR279W, strain paf1, active compounds read low 1.04 | locus YCL011C, strain gbp2, active compounds read low 1.03 | locus YCL016C, strain dcc1, active compounds read low 1.04 | locus YCL029C, strain bik1, active compounds read low 0.981 | locus YCL069W, strain vba3, active compounds read low 1.03 | locus YCR088W, strain abp1, active compounds read low 1.03 | locus YDL005C, strain med2, active compounds read low 1.02 | locus YDL035C, strain GPR1, active compounds read low 0.988 | locus YDL040C, strain nat1, active compounds read low 1.02 | locus YDL074C, strain BRE1, active compounds read low 0.957 | locus YDL101C, strain DUN1, active compounds read low 0.967 | locus YDL134C, strain PPH21, active compounds read low 0.985 | locus YDL185W, strain tfp1, active compounds read low 0.941 | locus YDL192W, strain arf1, active compounds read low 0.981 | locus YDR001C, strain nth1, active compounds read low 1.02 | locus YDR069C, strain doa4, active compounds read low 1 | locus YDR101C, strain arx1, active compounds read low 0.998 | locus YDR137W, strain rgp1, active compounds read low 1.06 | locus YDR150W, strain NUM1, active compounds read low 0.977 | locus YDR159W, strain sac3, active compounds read low 0.942 | locus YDR162C, strain NBP2, active compounds read low 0.954 | locus YDR195W, strain ref2 1.01 | locus YDR297W, strain sur2, active compounds read low 1.02 | locus YDR318W, strain mcm21, active compounds read low 0.998 | locus YDR334W, strain swr1, active compounds read low 1.02 | locus YDR335W, strain msn5, active compounds read low 1.04 | locus YDR388W, active compounds read low 0.991 | locus YDR392W, strain spt3, active compounds read low 0.947 | locus YDR502C, strain sam2, active compounds read low 0.997 | locus YEL003W, strain gim4, active compounds read low 1.01 | locus YEL037C, strain rad23, active compounds read low 1.02 | locus YEL061C, strain CIN8 (second series), active compounds read low 1.02 | locus YEL061C, strain CIN8, active compounds read low 0.979 | locus YER015W, strain faa2, active compounds read low 1.02 | locus YER016W, strain bim1, active compounds read low 1.04 | locus YER110C, active compounds read low 0.974 | locus YER111C, strain swi4, active compounds read low 1.03 | locus YER155C, strain BEM2 (second series), active compounds read low 1.03 | locus YER155C, strain BEM2, active compounds read low 1 | locus YER167W, strain BCK2, active compounds read low 0.985 | locus YFR010W, strain ubp6, active compounds read low 1.02 | locus YGL078C, strain dbp3, active compounds read low 1 | locus YGL086W, strain mad1, active compounds read low 1 | locus YGL167C, strain pmr1, active compounds read low 1.02 | locus YGL173C, strain kem1, active compounds read low 1.02 | locus YGL227W, strain vid30, active compounds read low 1.02 | locus YGL240W, strain doc1, active compounds read low 0.996 | locus YGL248W, strain PDE1, active compounds read low 0.968 | locus YGL253W, strain hxk2, active compounds read low 1.05 | locus YGR078C, strain PAC10, active compounds read low 0.993 | locus YGR135W, strain pre9, active compounds read low 0.98 | locus YGR229C, strain SMI1, active compounds read low 0.979 | locus YGR252W, strain gcn5, active compounds read low 1.06 | locus YHR013C, strain ard1, active compounds read low 1.05 | locus YHR027C, strain rpn1, active compounds read low 1.02 | locus YHR030C, strain SLT2, active compounds read low 0.983 and 0.994 | locus YHR079C, strain IRE1 (second series), active compounds read low 0.998 | locus YHR079C, strain IRE1, active compounds read low 0.982 | locus YHR094C, strain hxt1, active compounds read low 0.991 | locus YHR129C, strain ARP1, active compounds read low 0.989 | locus YHR142W, strain chs7, active compounds read low 1.07 | locus YHR200W, strain rpn10, active compounds read low 0.989 | locus YIL066C, strain RNR3, active compounds read low 0.995 | locus YIL073C, strain SPO22, active compounds read low 0.998 | locus YIL125W, strain kgd1, active compounds read low 0.992 | locus YIR030C, strain dcg1, active compounds read low 0.978 | locus YJL092W, strain hpr5, active compounds read low 1.02 | locus YJL095W, strain BCK1 (second series), active compounds read low 1.01 | locus YJL095W, strain BCK1, active compounds read low 1 and 0.995 | locus YJL115W, strain asf1, active compounds read low 1.04 | locus YJL129C, strain trk1, active compounds read low 1.05 | locus YJL134W, strain LCB3, active compounds read low 0.974 | locus YJL154C, strain vps35, active compounds read low 1.03 | locus YJL164C, strain tpk1, active compounds read low 1.01 | locus YJL166W, strain qcr8, active compounds read low 1.02 | locus YJL168C, strain set2, active compounds read low 0.985 | locus YJL187C, strain SWE1 (second series), active compounds read low 0.975 | locus YJR043C, strain POL32, active compounds read low 1.01 | locus YJR066W, strain TOR1, active compounds read low 0.962 | locus YJR075W, strain HOC1, active compounds read low 0.983
